Paper PMC7819943, “Rice protein-binding microarrays: a tool to detect cis-acting elements near promoter regions in rice”
The full ranking holds about 39,000 sequences; the median of “fluorescence intensity (a.u.)” is about 4,300, and the highest 2% start at about 39,000. The entries come from a sample that favours the highest values as a whole.

target: T1, OsSMF1 (Oryza sativa, UniProt Q6ZLB0 1-436); assay: protein-binding microarray (RPBM); PBS, 2% BSA, 51.3 ng/ul salmon testes DNA, 50 uM zinc acetate, 200 nM TF, 25 C, 1 h; high values mean tight binding; settings: protein: recombinant; tags: N-terminal polyhistidine and DsRed monomer fusion (pET32a); chain copies: 2; label: CyDye5-dUTP incorporated in the synthesized complementary strand; 3' TTTTT single-stranded linker to array surface; dsDNA, one strand shown
T1 sequence: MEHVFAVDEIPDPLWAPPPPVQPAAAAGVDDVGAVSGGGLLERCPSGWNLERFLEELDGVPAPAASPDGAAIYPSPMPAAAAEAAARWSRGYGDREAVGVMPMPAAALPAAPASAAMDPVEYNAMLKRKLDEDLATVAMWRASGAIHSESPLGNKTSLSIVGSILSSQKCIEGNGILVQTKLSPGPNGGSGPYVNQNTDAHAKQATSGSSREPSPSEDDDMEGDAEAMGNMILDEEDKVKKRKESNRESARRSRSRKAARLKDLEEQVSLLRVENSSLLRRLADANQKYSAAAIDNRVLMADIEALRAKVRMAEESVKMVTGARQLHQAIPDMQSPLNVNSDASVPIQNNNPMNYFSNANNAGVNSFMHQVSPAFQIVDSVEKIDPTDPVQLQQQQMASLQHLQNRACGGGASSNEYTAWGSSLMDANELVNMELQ
Procedure, shortened: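 Binding signal is reported as fluorescence intensity per feature (arbitrary units) from an Axon 4000B scanner. Incubation used 200 nM of each Ni–NTA-purified, N-terminally polyhistidine- and DsRed-fused transcription factor from E. coli BL21-CodonPlus on a double-stranded custom Agilent array for 1 h at 25 °C, with 50 µM zinc acetate in the buffer, followed by washing.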

Sequence	binding signal
TATGGTGATCCTAGCGATGAAACCGCCTAGCCCCGTTAGGCGGAGTCACCTAGTGCAG	64600 fluorescence intensity (a.u.)
TTAATAATAGCCATGTGCGTCATTAGACGGTAGTACGATCCGGAGTCACCTAGTGCAG	5910 fluorescence intensity (a.u.)
AGGGAAAGATTCTAACAAATAAAGAAAAGAACAATGCAGCCGGAGTCACCTAGTGCAG	3260 fluorescence intensity (a.u.)
ACTACAAATAGATCGAACAGAAACAGAGCATCACGACGACCGGAGTCACCTAGTGCAG	40300 fluorescence intensity (a.u.)
GCCGCCGCCGCCGTCTGCACCCGCGTCAGCGCTCCACAAACGGAGTCACCTAGTGCAG	3440 fluorescence intensity (a.u.)
TCACGCGTAGCTTCGCCGCTACGTGGCCTCGCGCACGTTACGGAGTCACCTAGTGCAG	5500 fluorescence intensity (a.u.)
GCCGCCGCTCCCTCCCAATGACCCGCCGGATCTCCTAGTGCGGAGTCACCTAGTGCAG	3160 fluorescence intensity (a.u.)
GACGCGTACGCACGGTGGGACGCGGTGGTGGGGTGCTGGGCGGAGTCACCTAGTGCAG	3920 fluorescence intensity (a.u.)
ACATATAATTGCCACGTCAGCGCCACATCAATGCCACGTGCGGAGTCACCTAGTGCAG	26100 fluorescence intensity (a.u.)
GCATGTAGCTATGCAGCCATCCACGTCACTCCTTGCGTACCGGAGTCACCTAGTGCAG	31800 fluorescence intensity (a.u.)
ACTAAATCCTCAACCACCTCATATGTTTATGTACCATCGACGGAGTCACCTAGTGCAG	3510 fluorescence intensity (a.u.)
TGCTTAGCCGTGCGGCCCGTGCGGCGTCAATGGCGTGGCGCGGAGTCACCTAGTGCAG	4440 fluorescence intensity (a.u.)
AGCCTTGTCATGTAAACCTATCCTTTTGAGACACGTGCGTCGGAGTCACCTAGTGCAG	5780 fluorescence intensity (a.u.)
CGGGCGACGCCGGTGCTGGCGCCAGCGTGGGGCCGCGACGCGGAGTCACCTAGTGCAG	4780 fluorescence intensity (a.u.)
AGTTTTGTACGCATGTGTGGCGCTGACGTCATGCCCGATCCGGAGTCACCTAGTGCAG	18000 fluorescence intensity (a.u.)
GTACGCGAGCATCCCGGCGTTGTCGAGGCGCTCCAGGACGCGGAGTCACCTAGTGCAG	40200 fluorescence intensity (a.u.)
CATTATACATGTGTCATGTGTATTCGACTTCTGTGCTGCCCGGAGTCACCTAGTGCAG	4750 fluorescence intensity (a.u.)
TCCTTCCATACTGTATAAATACTTTGAAATTCTAATATAGCGGAGTCACCTAGTGCAG	44200 fluorescence intensity (a.u.)
TTGTACCAGCTAACTCATCACCACGCAGGCCAGAGTAGTACGGAGTCACCTAGTGCAG	45900 fluorescence intensity (a.u.)
GCTCTTGAGAATGTTGCTGAGTTGTCAGCTCTCTCCACCCCGGAGTCACCTAGTGCAG	15700 fluorescence intensity (a.u.)
GTAATTAAATTAAATTAAATTGATTAATACCAACCCTGGTCGGAGTCACCTAGTGCAG	24500 fluorescence intensity (a.u.)

Sequence	binding signal
CAAACAATATTCTTTTGTGACTAGATCAAGCCGTAGTGTTCGGAGTCACCTAGTGCAG	3650 fluorescence intensity (a.u.)
CAACAATACAGTTATTGGTAATTACAAGCTACTAGTATACCGGAGTCACCTAGTGCAG	18600 fluorescence intensity (a.u.)
ACATTTATTGCATCATTACATTCTGAAGTAATTTCAACATCGGAGTCACCTAGTGCAG	3470 fluorescence intensity (a.u.)
AGACTGAAAGAGAGAGGAAGGAAGAGAGATGACGTGGCATCGGAGTCACCTAGTGCAG	35800 fluorescence intensity (a.u.)
CTGAACCATCCGACTCACCACCGGTATTTCTCGGCCATCTCGGAGTCACCTAGTGCAG	3950 fluorescence intensity (a.u.)
TTCGTGTGCCTAGGAAAATGGTATCCAAACCCCTCAAAATCGGAGTCACCTAGTGCAG	4190 fluorescence intensity (a.u.)
ACGCCTCATCTCCAGTCCACGGCTCAACGTCCACGCACACCGGAGTCACCTAGTGCAG	3490 fluorescence intensity (a.u.)
GTGCCTGACAATCCTACAGGTGAAATCAACCCCTTTCATCCGGAGTCACCTAGTGCAG	40800 fluorescence intensity (a.u.)
TTTGTCTATAAATTTAGTCAAACTTGAAACAATTTGATTTCGGAGTCACCTAGTGCAG	14600 fluorescence intensity (a.u.)
GATGTTCAGATGTACAACAGTAATTTGATTGCATCGGCTTCGGAGTCACCTAGTGCAG	3270 fluorescence intensity (a.u.)
CCGTCACGGATGACACTTATCTGTGACGGGCTATAGTTGACGGAGTCACCTAGTGCAG	4260 fluorescence intensity (a.u.)
CCTCTCGTGGCATCGCATCGCATCGTGTCCTCTGCGACTGCGGAGTCACCTAGTGCAG	3630 fluorescence intensity (a.u.)
ATAATGCATTTAGTATTGCCACCCTGTACTAATAGATGTTCGGAGTCACCTAGTGCAG	3810 fluorescence intensity (a.u.)
AACATAATGTTTTAACTTAAACCTTAATAATGAAATTTCTCGGAGTCACCTAGTGCAG	3670 fluorescence intensity (a.u.)
CTGTGCCGCTCGCTCGTTCGCTCTGTGACTGTACGTACATCGGAGTCACCTAGTGCAG	4590 fluorescence intensity (a.u.)
AATTGCCACGTAAGCGCCATGTCAGTGCCACGTCAAATTACGGAGTCACCTAGTGCAG	33800 fluorescence intensity (a.u.)
AGAGGGTGGAGGAGCTGACTAGATTGCACTAGGTCTCGATCGGAGTCACCTAGTGCAG	42000 fluorescence intensity (a.u.)
AATATAATGGCCGCTCGCTGATGGGTGCGTCATGCACCCTCGGAGTCACCTAGTGCAG	4060 fluorescence intensity (a.u.)
TCCCGCCAAATCACCGATCCGCGCCTCACGCCACGTCAACCGGAGTCACCTAGTGCAG	16000 fluorescence intensity (a.u.)
CGTCAGCCTGCAATCGCTTTCTGGGCCCAATAGTACGGGCCGGAGTCACCTAGTGCAG	8490 fluorescence intensity (a.u.)
TGTTCATCCAAGGAGATTATCAGGTTGTTTGTATATATAACGGAGTCACCTAGTGCAG	26400 fluorescence intensity (a.u.)
